An excerpt weighted towards active compounds, which were near 12% of everything screened.
Sfp PPTase inh: Sfp phosphopantetheinyl transferase inhibition; AID 1490; Biochemical Sfp PPTase activity, qHTS; 3.5% of 310,000 active; Q9F4F7; Potency, µM, for the others: largest response in the series, negative = inhibition, most hits filed as inhibitors;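 also: the enzyme is Sfp with the accession as filed and its product quenches rhodamine fluorescence; 0% = enzyme reaction without inhibitor and -100% = no enzyme wells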
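Reaction rates are the 30-min fluorescence difference (ex 525, em 598 nm) in wells containing 15 nM Sfp, 5 uM rhodamine-CoA and 12.5 uM BHQ-2-YbbR at pH 7.6 with 10 mM MgCl2.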
BAZ2B inh: inhibitors of human BAZ2B bromodomain; 4.4% of 360,000 active; Potency, µM (top dose mostly 114 µM), for inactives: at the top dose activity change, negative = inhibition, usual class: inhibitors; Q9UIF8; AlphaScreen BAZ2B-H3K14Ac peptide displacement; also: % is scaled to controls: 0 for no effect and ±100 for the full control effect; nearly all actives have a fitted effect of over 60% in size
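Inhibition is scored as reduced AlphaScreen emission. The BAZ2B/b-H3(5-23)K14Ac complex (50 nM each) in PBS pH 7.4, 0.01% Tween-20 meets compound (up to 110 uM) for 30 min at RT before bead addition.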
JMJD2A Tudor: inhibitors of human JMJD2A Tudor domain; AID 504339; Potency, µM (titrated, usually from 114 µM), without a hit: at the top dose activity change, negative = inhibition, usual class: inhibitors; AlphaScreen JMJD2A-Tudor / H3K4me3 peptide binding; 4.4% of 390,000 active; O75164; also: % is scaled to controls: 0 for no effect and ±100 for the full control effect; nearly all actives have a fitted effect of over 50% in size
G9a inh: G9a (human) methyltransferase inhibition. AID 504332. G9a H3K9 monomethylation, AlphaScreen, 2 h. Q96KQ7. 8.8% of 350,000 active. Potency, µM (doses to about 102 µM), for inactives: top-dose activity, negative = inhibition, actives largely listed as inhibitors; also: % is scaled to controls: 0 for no effect and ±100 for the full control effect; nearly all actives have a fitted effect of over 75% in size
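Quantitative HTS format: methyltransferase activity on a biotin-tagged H3K9 peptide is measured by AlphaScreen, using a rabbit anti-monomethyl-H3K9 antibody with streptavidin donor and anti-IgG acceptor beads. Final levels are 20 nM enzyme, 500 nM peptide, 20 uM SAM; 2 h RT.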
PLK1 PBD block: PLK1 (human) polo-box domain binding inhibition | Plk1 PBD binding of FITC phosphopeptide, fluorescence polarization | Potency, µM, for the others: max response, negative = inhibition, usual class: inhibitors | 2.8% of 360,000 active; also: series mostly up to about 57 µM; % is scaled to controls: 0 for no effect and ±100 for the full control effect; nearly all actives have a fitted effect of over 65% in size
HP1b chromo inh: HP1-beta chromodomain-methylated histone interaction inhibition; P83916; AlphaScreen HP1-beta / biotin-H3K9me3 peptide binding; 0.56% of 390,000 active; Potency, µM (doses to about 114 µM), for the others: at the top dose activity change, negative = inhibition, usual class: inhibitors; AID 540317; also: nearly all actives have a fitted effect of over 70% in size
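HP1-beta protein (50 nM final) preincubated 30 min at room temperature with biotinylated H3(1-18)K9me3 peptide (50 nM) in PBS pH 7.4, 0.01% Tween-20, then compound added for 30 min. AlphaScreen streptavidin donor/nickel chelate acceptor beads (10 ug/mL final), 30 min dark, luminescence read.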
* = called active by the depositor; ? = inconclusive; . = not tested or not shown; [ ] = another dose, or the depositor's remark. Calls follow the shape of the dose curve; as a rule, active = well fitted curve in the direction sought with a large enough effect; inconclusive = small, poorly fitted or top-dose-only effect, or another doubt; inactive = no such curve, though single readings can be large; an effect the other way counts as inactive or inconclusive. Potency is read from the fitted curve at half-maximal effect.

SMILES | Sfp PPTase inh | BAZ2B inh | JMJD2A Tudor | G9a inh | PLK1 PBD block | HP1b chromo inh
COc1ccccc1C(=O)N/C(=C/c1ccc(Br)cc1)C(=O)NCC(=O)O | 6% | ? | -2% | -40% | -1% | 29%
O=S(=O)(Cc1ccccc1)Nc1ccccc1Br | 15% | 2% | -2% | -2% | 3% | 25%
COc1ccccc1N1CCN(C2CCCN(Cc3ccccc3OCCO)C2)CC1 (stereo unspecified) | 9% | 0% | -16% | 79µM* | -7% | 27%
COc1ccccc1C(=O)NC1CCN(C(=S)NCCc2ccccc2)CC1 | 9% | -1% | ? | -4%[0.501 µM] | ? | -11%
Cc1ccccc1-n1cc(-c2ccc(Br)cc2)nc1SCC(N)=O | -5% | ? | ? | -39%[59 µM] | 4% | -10%
CCN1CCN(c2cc(C)c3cc(NC(=O)c4ccncc4)ccc3n2)CC1 | -4% | 4% | -32% | ? | -9% | -6%
NS(=O)(=O)c1ccc(Nc2ccccc2)c([N+](=O)[O-])c1 | 27% | ? | -26% | ? | -3% | 1%
O=C(Cn1cc(S(=O)(=O)N2CCCC2)c(S(=O)(=O)N2CCCC2)c1)Nc1ccccc1 | . | 7%[57.1 µM] | -19% | -8%[59 µM] | . | 4%
CCOC(=O)N1CCC(NC(=O)CCCN2C(=O)CSc3ncccc32)CC1 | 9% | 1% | 0% | 14%[59 µM] | 3% | 48%
C[N+]1(CCOc2ccc([N+](=O)[O-])cc2)CCOCC1 | -5% | ? | 56µM* | ? | ? | ?
COc1cccc(CN(C)C(=O)CSCC(=O)Nc2cc(C)on2)c1OC | . | -1% | 2% | -1% | 0% | 23%
Cc1csc(=Nc2ccccc2)n1CCCN1CCCC1=O | -13% | ? | -33% | ? | -14% | -3%
Nc1ccc(Nc2ccccc2N)cc1 | 3% | 35µM* | 50µM* | ? | ? | ?
O=S(=O)(NCC1OCCc2ccccc21)c1ccc(S(=O)(=O)N2CCOCC2)cc1 (stereo unspecified) | 5% | -9% | -14% | -6%[59 µM] | -8% | 9%
COc1ccc(CCNC(=O)Cn2nc(C)c3c(C)n(-c4ccc(C)cc4)nc3c2=O)c(OC)c1 | . | 50µM* | ? | ? | . | 11%
CCOC(=O)c1c(N)sc(C)c1-c1ccccc1 | 35µM* | . | . | 18µM* | . | .
Nc1cc(-c2ccco2)no1 | ? | 11% | -8% | -5%[59 µM] | -5% | 50%
CC(C)C[C@H](NC(=O)C1CC(=O)N(c2ccc3c(c2)OCO3)C1)C(=O)NC1CCCC1 (stereo partly specified) | 12% | -24% | -8% | ? | -13% | 29%
COc1cccc(CN2CCNC(=O)C2CC(=O)NCCc2nc(C)c(C)s2)c1OC (stereo unspecified) | 45µM* | -12% | -11% | 6%[12.7 µM] | -16% | 48%
COc1cc(-c2nc(CN3CCN(c4ncccn4)CC3)c(C)o2)ccc1F | 19% | -31% | -14%[57.1 µM] | ? | -1% | 21%
Cn1c2cc(C#N)sc2c2cnn(Cc3ccccc3F)c(=O)c21 | . | . | -13% | . | . | .
Oc1ccc(/C=N/N2CCCCC2)cc1O | 50µM* | ? | ? | -10%[2.33 µM] | ? | ?
C/C(=N\NC(=O)c1ccccc1-n1cccc1)c1ccccn1 | . | . | . | . | -6% | .
COc1ccc(C(C)(C)C)cc1NC(=O)COC(=O)c1ccc([N+](=O)[O-])o1 | -23% | ? | 20µM* | 40µM* | 30µM* | ?
Oc1c(Cl)cc(Oc2cc(Cl)c(O)c(CN3CCOCC3)c2)cc1CN1CCOCC1 | . | . | ? | . | -8% | ?
SMILES | Sfp PPTase inh | BAZ2B inh | JMJD2A Tudor | G9a inh | PLK1 PBD block | HP1b chromo inh
COc1ccc(NC(=O)C(Cl)=C(Cl)Cl)cn1 | 8% | 5% | -2% | 25% | 1% | 24%
O=C(O)CSc1nnc(CNc2ccc(F)cc2)n1-c1ccccc1 | 4% | 79µM* | -16% | -128% | -4% | 74%
CCc1ccc(CNc2ccc(N3CCN(C(C)=O)CC3)cc2)cc1 | 35µM* | 40µM* | ? | ? | -11% | -48%
CCOc1ccccc1OCCOCCN1CCN(Cc2ccccc2)CC1 | 79µM* | 18µM* | 0.79µM* | . | -4% | ?
CCOC(=O)CN1C(=O)C(O)=C(C(C)=O)C1c1ccccc1 (stereo unspecified) | 9% | 79µM* | ? | -37%[2.33 µM] | -2% | 7%
Cc1ccc(Nc2nc(N)c([N+](=O)[O-])c(N3CCCC(C)C3)n2)cc1C (stereo unspecified) | 11% | ? | 25µM* | 20µM* | -1% | ?
COc1ccc(CN2CCNC(=O)C2CC(=O)NCC2CCOCC2)c(F)c1 (stereo unspecified) | 3% | -3% | -6% | 79µM* | -10% | 13%
O=C(O)CNC(=O)c1ccc(NS(=O)(=O)c2ccc3ccccc3c2)cc1 | 2% | ? | -16% | 40µM* | -19% | 17%
Cc1cc(OCC(=O)Nc2ccc(C(=O)OC3CCCCC3)cc2)ccc1Cl | . | 1% | -12% | -1%[59 µM] | . | 24%
Cc1ccc(CN(C(=O)COc2ccc(C)c(C)c2)C2CCS(=O)(=O)C2)o1 (stereo unspecified) | 4% | -21%[57.1 µM] | ? | -9% | 27µM* | -8%
S=c1[nH]ncc2ccccc12 | -18% | 7% | 50µM* | 45µM* | -9% | 25%
COc1ccc(CCN(C)CCC(=O)Nc2cccc(C)c2)cc1OC | 9% | -8% | -19% | ? | -13% | 22%
COc1cccc(/C=N/NC(=O)C(c2ccncc2)N2CCOCC2)c1 (stereo unspecified) | 6% | 2% | 1% | 29%[59 µM] | -4% | 50%
CCOc1ccc(CCNC(=O)Cn2nc(CC)n3c(cc4c(OC)cccc43)c2=O)cc1OCC | . | 29% | -2% | 38%[59 µM] | . | 42%
COc1cc(OC)c(NS(=O)(=O)c2ccc(Cl)c(C(=O)OC(C)C(=O)N3CCCC3)c2)cc1Cl (stereo unspecified) | -2% | -30% | -28% | -4%[59 µM] | -17% | -6%
CCOC(=O)Oc1c(OC)cc(C(=O)O[C@@H]2C[C@@H]3CN4CCc5c([nH]c6cc(OC)ccc56)[C@H]4C[C@@H]3[C@H](C(=O)OC)[C@H]2OC)cc1OC | . | ? | ? | 8.9µM* | 20% | 11%
O=C(CSc1ccc2c(c1)OCCO2)N1CCN(c2ccccc2)CC1 | . | -19% | -10% | ? | -9% | 28%
O=C(N[C@@H](Cc1c[nH]c2ccccc12)C(=O)O)c1ccc(Cl)cc1 | 27% | 19% | -14% | 22% | 4% | 15%
C[C@H](CO)N1C[C@H](C)[C@@H](CN(C)S(=O)(=O)c2ccccc2F)Oc2ncc(C#Cc3cccnc3)cc2C1=O | . | . | . | . | -18% | .
